Records with an inconclusive call do not appear. Unmarked numbers belong to inactive results. Calls of active or inactive are those of the source. Calls come from the whole dose curve; as a rule, active = well fitted activation curve with a large enough effect; inconclusive = small, poorly fitted or top-dose-only effect; inactive = no such curve, though single readings can be large or run the other way.
Target: Cellular tumor antigen p53 (Homo sapiens) (UniProt P04637)
Experiment: Primary qHTS for small molecule compounds that upregulate eGFP-tagged delta133p53alpha (in N-terminal) cells. (AID 2060322); note: nearly all actives have a fitted effect of over 75% in size;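 for activation: series mostly up to about 56 µM; 0% = DMSO vehicle and 100% = reference activator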
Settings: NCI-H358 eGFP-delta133p53alpha fluorescence, 24 h; activation: active compounds read high
Procedure, shortened: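 NCI-H358 cells pre-induced 24 h with 10 ng/ml doxycycline to express N-terminal eGFP-delta133p53alpha, then dosed 24 h at 37C without doxycycline; fixed, Hoechst-stained, GFP intensity by laser scanning cytometry, normalized to DMSO (0%) and 57.5 uM 5-azacytidine (100%).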
Potency is the fitted concentration of half-maximal effect.

Cellular tumor antigen p53 (Homo sapiens), sequence (P04637 whole entry, looked up): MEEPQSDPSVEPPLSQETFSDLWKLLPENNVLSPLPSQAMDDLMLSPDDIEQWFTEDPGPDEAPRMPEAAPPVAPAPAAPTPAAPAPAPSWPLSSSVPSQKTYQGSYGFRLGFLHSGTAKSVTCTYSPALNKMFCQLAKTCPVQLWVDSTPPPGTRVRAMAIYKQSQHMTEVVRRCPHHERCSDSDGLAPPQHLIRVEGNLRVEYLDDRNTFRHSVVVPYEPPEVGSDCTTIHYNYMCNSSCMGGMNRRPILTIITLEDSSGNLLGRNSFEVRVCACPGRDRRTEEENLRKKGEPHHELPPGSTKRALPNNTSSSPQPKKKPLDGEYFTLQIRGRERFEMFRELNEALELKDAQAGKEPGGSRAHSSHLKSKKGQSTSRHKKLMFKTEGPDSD

| Structure (SMILES) | activation | Potency |
| --- | --- | --- |
| COc1cc(C(C)=O)ccc1O[C@@H]1O[C@H](CO[C@@H]2OC[C@@H](O)[C@H](O)[C@H]2O)[C@@H](O)[C@H](O)[C@H]1O | 9.16% |  |
| CC1OC(OC2C(C)OC(OC3C(OC(=O)/C=C/c4ccc(O)cc4)C(CO)OC(OC4(COC(=O)/C=C/c5ccc(O)cc5)OC(CO)C(O)C4O)C3OC3OCC(O)(CO)C3O)C(O)C2O)C(O)C(O)C1O (centres undefined) | 14.5% |  |
| C/C=C/C=C/C=C/C(=O)O[C@@H]1[C@@H](OC)C2=C(C(=O)N(C(C)C(=O)O)C2)[C@@]2(C)CCCC(C)(C)[C@H]12 (some centres undefined) | -2.68% |  |
| CC1(C)CC[C@@]2(C(=O)O[C@@H]3O[C@H](CO)[C@@H](O)[C@H](O)[C@H]3O)C(C1)C1=CCC3[C@@]4(C)CC[C@@H](O[C@@H]5O[C@H](C(=O)O)[C@@H](O[C@@H]6OC[C@@H](O)[C@H](O)[C@H]6O)[C@H](O[C@@H]6OC[C@](O)(CO)[C@H]6O)[C@H]5O)C(C)(C)C4CC[C@@]3(C)[C@]1(C)C[C@H]2O (some centres undefined) | -19.8% |  |
| CC(=O)OC1C(OC(=O)c2ccccc2)C2C(=C(C)CCC2(C)C)C23CCC(C)(C2)C(=O)CC13 (centres undefined) | -13% |  |
| C[C@@H]1O[C@@H](O[C@H]2[C@H](O)[C@@H](O[C@@H]3O[C@H](CO)[C@H](O)[C@H](O)[C@H]3O)[C@H](O[C@H]3CC[C@@]4(C)C(CC[C@]5(C)C4CC=C4[C@@H]6CC(C)(C)CC[C@]6(C(=O)O[C@@H]6O[C@H](CO)[C@@H](O)[C@H](O)[C@H]6O)CC[C@]45C)C3(C)C)O[C@@H]2C(=O)O)[C@H](O)[C@H](O)[C@H]1O (some centres undefined) | 5.34% |  |
| Cc1ccc(C)c(S(=O)(=O)n2cnc3ccccc32)c1 | 1% |  |
| CC(C)C(C(=O)N(C)C(C)C(N)=O)N(C)C(=O)C1CCCN1C(=O)/C=C/C=C/C(O)C(C)O (centres undefined) | -23.7% |  |
| C=C(C(=O)O)[C@@H]1CC[C@H](C)[C@@H]2CC(=O)C(C)=C2C1 | -8.04% |  |
| COCC(=O)N1CCc2cc(-c3csc(NC(=O)c4cc(OC)cc(OC)c4)n3)ccc21 | 13.7% |  |
| CC1=CC[C@@]2(C)CC[C@@](O)(C(C)C)[C@@H]2[C@@H](O)C1 | 11.5% |  |
| CC(C(O)c1ccccc1)N(C)CCOC(c1ccccc1)c1ccccc1 (centres undefined) |  | 21.9 µM (active) |
| COc1c2c(c(C)c3c1C(=O)OC3)OC1(C)CC(O)C(C(C)(C)O)C(C)(CCC(=O)O)C1C2 (centres undefined) | 8.4% |  |
| CC(=O)O[C@H]1C[C@@](O)(C(C)C)[C@@H]2[C@@H](OC(=O)c3ccc(O)cc3)CC(C)=CC[C@@]12C | 21.4% |  |
| NC1Nc2ccccc2C1(N)CC1NC(=O)C(Cc2ccccc2)NC(=O)C(Cc2ccccc2)NC1=O (centres undefined) | -3.05% |  |
| COC1CC(=O)CCC(C)OC(=O)CC1O (centres undefined) | -6.87% |  |
| CC(C)CC(=O)OC[C@@]1(O)C[C@@]23CC[C@H]4[C@@](C)(CCC[C@@]4(C)C(=O)O)[C@@H]2CC[C@@H]1C3 | -13% |  |
| C=CC1C(O[C@@H]2O[C@H](CO)[C@@H](O)[C@H](O)[C@H]2O)OC=C(C(=O)OC)C1CC(=O)O (some centres undefined) | 23.2% |  |
| CC1(C)C2CC=C(COC3OC(COC4OCC(O)(CO)C4O)C(O)C(O)C3O)C1C2 (centres undefined) | 18.3% |  |
| CC(=O)C=C=C1C(C)(C)CC(O[C@@H]2O[C@H](CO)[C@@H](O)[C@H](O)[C@H]2O)CC1(C)O (some centres undefined) | -1.79% |  |
| C=C1CCC2C(C)(C)C(O)CCC2(C)C1CCC(C)CCO (centres undefined) | 6.25% |  |
| C=CC1(C)CC(OC(=O)C(=C)C(O)COC(C)=O)C(C(=C)C(=O)OC)C(O)C1C(=C)CO (centres undefined) | -2.29% |  |
| C[C@@H]1O[C@@H](O[C@H]2[C@H](O[C@H]3[C@H](O[C@H]4CC[C@@]5(C)C(CC[C@]6(C)C5CC=C5[C@@H]7CC(C)(C)C[C@@H](O)[C@]7(C)CC[C@]56C)[C@@]4(C)CO)O[C@H](C(=O)O)[C@@H](O)[C@@H]3O)O[C@H](CO)[C@H](O)[C@@H]2O)[C@H](O)[C@H](O)[C@H]1O (some centres undefined) | -9.92% |  |
| CC1(C)CC[C@]2(C(=O)O[C@@H]3O[C@H](CO)[C@@H](O)[C@H](O)[C@H]3O)CC[C@]3(C)C(=CCC4[C@@]5(C)CC[C@H](O[C@@H]6O[C@H](C(=O)O)[C@@H](O)[C@H](O)[C@H]6OC6OC(CO)C(O)C(O)C6O)C(C)(C)C5CC[C@]43C)[C@@H]2C1 (some centres undefined) | -5.36% |  |

— PubChem BioAssay (NCATS)
